According to PubChem BioAssay AID1159580 (chemical genetic matrix, 2015):
Screen size: about 5,500 compounds; about 2,000 (36%) were called active. Roughly 18% stayed inconclusive and do not appear here. Cut-off read from the data, not from the text of the source: active = normalized growth mostly below about 0.91 (no sharp cut-off); inconclusive = no clear call, values can overlap the other calls; inactive = mostly above about 0.92. The list shows a part of the results.

Test: chemical genetic growth profiling, strain panel (AID 1159580);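 note: tested at 20 µM; growth read once vehicle control cultures reached saturation at 30 °C; 1 = growth at the plate median or of vehicle wells; lower values mean less growth of the strain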
Details: growth OD

Measured: normalized growth

CN1CC(=O)N=C1N
inactive: S. cerevisiae deletion strains, locus YJR043C, strain POL32, hits give low values 1.01 | S. cerevisiae deletion strains, locus YJR066W, strain TOR1, hits give low values 0.902 | S. cerevisiae deletion strains, locus YJR075W, strain HOC1, hits give low values 1.01 | S. cerevisiae deletion strains, locus YKL009W, strain mrt4, hits give low values 1.05 | S. cerevisiae deletion strains, locus YKL068W, hits give low values 0.996 | S. cerevisiae deletion strains, locus YKL085W, strain MDH1 (second series), hits give low values 0.998 | S. cerevisiae deletion strains, locus YKL085W, strain MDH1, hits give low values 0.998 | S. cerevisiae deletion strains, locus YKL160W, strain elf1, hits give low values 1.01 | S. cerevisiae deletion strains, locus YKR001C, strain vps1, hits give low values 1.01 | S. cerevisiae deletion strains, locus YKR026C, strain gcn3, hits give low values 0.994 | S. cerevisiae deletion strains, locus YKR091W, strain srl3, hits give low values 1.02 | S. cerevisiae deletion strains, locus YLL001W, strain dnm1, hits give low values 1.01 | S. cerevisiae deletion strains, locus YLL026W, hits give low values 1.02 | S. cerevisiae deletion strains, locus YLL041C, strain sdh2, hits give low values 1.02 | S. cerevisiae deletion strains, locus YLR027C, strain aat2, hits give low values 1.03 | S. cerevisiae deletion strains, locus YLR039C, strain RIC1, hits give low values 1.04 | S. cerevisiae deletion strains, locus YLR058C, strain SHM2, hits give low values 1.01 | S. cerevisiae deletion strains, locus YLR102C, strain apc9, hits give low values 0.992 | S. cerevisiae deletion strains, locus YLR113W, strain HOG1, hits give low values 0.94 | S. cerevisiae deletion strains, locus YLR221C, strain rsa3, hits give low values 1.05 | S. cerevisiae deletion strains, locus YLR258W, strain gsy2, hits give low values 1.03 | S. cerevisiae deletion strains, locus YLR262C, strain YPT6 (second series), hits give low values 1.09 | S. cerevisiae deletion strains, locus YLR262C, strain YPT6, hits give low values 1.08 | S. cerevisiae deletion strains, locus YLR268W, strain sec22, hits give low values 0.977 | S. cerevisiae deletion strains, locus YLR320W, strain mms22, hits give low values 1.07 | S. cerevisiae deletion strains, locus YLR330W, strain CHS5, hits give low values 1.01 | S. cerevisiae deletion strains, locus YLR342W, strain FKS1 (second series), hits give low values 0.984 | S. cerevisiae deletion strains, locus YLR342W, strain FKS1, hits give low values 1.03 | S. cerevisiae deletion strains, locus YLR357W, strain rsc2, hits give low values 1.01 | S. cerevisiae deletion strains, locus YLR370C, strain arc18, hits give low values 1.02 | S. cerevisiae deletion strains, locus YLR371W, strain rom2, hits give low values 0.985 | S. cerevisiae deletion strains, locus YLR384C, strain iki3, hits give low values 1.01 | S. cerevisiae deletion strains, locus YLR418C, strain cdc73, hits give low values 0.98 | S. cerevisiae deletion strains, locus YML016C, strain PPZ1, hits give low values 1.01 | S. cerevisiae deletion strains, locus YML032C, strain rad52, hits give low values 0.987 | S. cerevisiae deletion strains, locus YML120C, strain ndi1, hits give low values 1.03 | S. cerevisiae deletion strains, locus YML124C, strain tub3, hits give low values 0.992 | S. cerevisiae deletion strains, locus YMR058W, strain fet3, hits give low values 1.04 | S. cerevisiae deletion strains, locus YMR078C, strain ctf18, hits give low values 1 | S. cerevisiae deletion strains, locus YMR125W, strain sto1, hits give low values 1.02 | S. cerevisiae deletion strains, locus YMR129W, hits give low values 1.01 | S. cerevisiae deletion strains, locus YMR205C, strain PFK2, hits give low values 1.08 | S. cerevisiae deletion strains, locus YMR223W, strain ubp8, hits give low values 0.992 | S. cerevisiae deletion strains, locus YMR231W, strain pep5, hits give low values 1.01 | S. cerevisiae deletion strains, locus YMR307W, strain GAS1, hits give low values 0.998 | S. cerevisiae deletion strains, locus YNL067W, strain RPL9B, hits give low values 1.01 | S. cerevisiae deletion strains, locus YNL071W, strain lat1, hits give low values 1.03 | S. cerevisiae deletion strains, locus YNL128W, strain TEP1, hits give low values 1.04 | S. cerevisiae deletion strains, locus YNL183C, strain NPR1, hits give low values 0.893 | S. cerevisiae deletion strains, locus YNL209W, strain ssb2, hits give low values 1.03 | S. cerevisiae deletion strains, locus YNL233W, strain BNI4, hits give low values 1.01 | S. cerevisiae deletion strains, locus YNL248C, strain rpa49, hits give low values 1.02 | S. cerevisiae deletion strains, locus YNL250W, strain rad50, hits give low values 0.996 | S. cerevisiae deletion strains, locus YNL271C, strain bni1, hits give low values 0.991 | S. cerevisiae deletion strains, locus YNL298W, strain CLA4, hits give low values 0.988 | S. cerevisiae deletion strains, locus YNL307C, strain MCK1, hits give low values 0.98 | S. cerevisiae deletion strains, locus YNL322C, strain KRE1 (second series), hits give low values 1.02 | S. cerevisiae deletion strains, locus YNL322C, strain KRE1, hits give low values 1.01 | S. cerevisiae deletion strains, locus YNR049C, strain mso1, hits give low values 1.01 | S. cerevisiae deletion strains, locus YNR052C, strain pop2, hits give low values 0.991 | S. cerevisiae deletion strains, locus YOL012C, strain htz1 2.03 | S. cerevisiae deletion strains, locus YOL147C, strain pex11, hits give low values 0.99 | S. cerevisiae deletion strains, locus YOR001W, strain rrp6, hits give low values 1.02 | S. cerevisiae deletion strains, locus YOR061W, strain CKA2, hits give low values 1.01 | S. cerevisiae deletion strains, locus YOR069W, strain VPS5, hits give low values 1.01 | S. cerevisiae deletion strains, locus YOR070C, strain gyp1, hits give low values 1.03 | S. cerevisiae deletion strains, locus YOR080W, strain dia2, hits give low values 1.02 | S. cerevisiae deletion strains, locus YOR083W, strain WHI5, hits give low values 1.01 | S. cerevisiae deletion strains, locus YOR106W, strain vam3, hits give low values 1.02 | S. cerevisiae deletion strains, locus YOR136W, strain idh2, hits give low values 0.996 | S. cerevisiae deletion strains, locus YOR144C, strain elg1, hits give low values 0.997 | S. cerevisiae deletion strains, locus YOR184W, strain ser1, hits give low values 1.03 | S. cerevisiae deletion strains, locus YOR231W, strain MKK1, hits give low values 0.964 | S. cerevisiae deletion strains, locus YOR265W, strain rbl2, hits give low values 1.01 | S. cerevisiae deletion strains, locus YOR270C, strain vph1, hits give low values 1.11 | S. cerevisiae deletion strains, locus YOR290C, strain snf2, hits give low values 1.02 | S. cerevisiae deletion strains, locus YOR316C, strain cot1, hits give low values 0.993 | S. cerevisiae deletion strains, locus YPL051W, strain arl3, hits give low values 1.02 | S. cerevisiae deletion strains, locus YPL055C, strain LGE1, hits give low values 1.03 | S. cerevisiae deletion strains, locus YPL078C, strain atp4, hits give low values 1.02 | S. cerevisiae deletion strains, locus YPL106C, strain sse1, hits give low values 1.02 | S. cerevisiae deletion strains, locus YPL240C, strain hsp82, hits give low values 1.02 | S. cerevisiae deletion strains, locus YPL256C, strain CLN2, hits give low values 0.946 | S. cerevisiae deletion strains, locus YPR119W, strain clb2, hits give low values 0.991 | S. cerevisiae deletion strains, locus YPR141C, strain kar3, hits give low values 0.989 | S. cerevisiae deletion strains, locus YPR163C, strain tif3, hits give low values 0.982 | S. cerevisiae deletion strains, locus YPR167C, strain met16, hits give low values 0.979 | S. cerevisiae deletion strains, strain wtn01, hits give low values 0.974 | S. cerevisiae strains, strain wild type, hits give low values 1.01
